# Screening data deposited in PubChem by National Center for Advancing Translational Sciences (NCATS).
# This is a sample that favours compounds with a hit; in the whole collection about 3% have one here.
# RE007 growth inh – less growth of the S. pombe RE007 Vpr strain. S. pombe RE007 Vpr strain, BacTiter-Glo ATP luminescence, 24 h. Potency, µM (top dose mostly 92.2 µM), for the others: top-dose activity change, negative = less growth, hits mostly inhibitors. AID 651644. 0.21% of 360,000 active; active means well fitted falling curve with a large enough effect; inconclusive means small, poorly fitted or top-dose-only effect; inactive means no such curve, though single readings can be large or run the other way; further: nearly all actives have a fitted effect of over 50% in size
#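 Fission yeast strain RE007, carrying one chromosomally integrated HIV-1 vpr copy, was seeded at OD 0.01 in PMG+AL medium with 23 nL pinned compound. After 24 h at 30 °C and 99% humidity, viability was read by BacTiter-Glo luminescence.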
# Tb PYK inh – blocks Trypanosoma brucei pyruvate kinase; AID 624173; 0.12% of 410,000 active; TbPYK enzyme, Kinase-Glo Plus ATP luminescence, 45 min; Q57TT1; Potency, µM (titrated, usually from 76.8 µM), without a hit: at the highest dose activity, negative = inhibition, most hits filed as inhibitors; further: nearly all actives have a fitted effect of over 50% in size
#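 Luminescent Kinase-Glo Plus end-point after 45 min room-temperature reaction of T. brucei pyruvate kinase started with 130 uM ADP (final). Buffer TEA 50 mM pH 7.2 with KCl, MgCl2, BSA, Tween-20; titration-based qHTS with fitted concentration-effect curves.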
# LmPK inhibitor – blocks Leishmania mexicana pyruvate kinase activity; Potency, µM (titrated, usually from 57.5 µM), for the others: at the top dose activity change, negative = inhibition, actives largely listed as inhibitors; Q27686; purified LmPK, Kinase-Glo ATP luminescence, 1 h; 0.37% of 290,000 active; AID 1721
# Target sequence (Q27686 whole entry, looked up): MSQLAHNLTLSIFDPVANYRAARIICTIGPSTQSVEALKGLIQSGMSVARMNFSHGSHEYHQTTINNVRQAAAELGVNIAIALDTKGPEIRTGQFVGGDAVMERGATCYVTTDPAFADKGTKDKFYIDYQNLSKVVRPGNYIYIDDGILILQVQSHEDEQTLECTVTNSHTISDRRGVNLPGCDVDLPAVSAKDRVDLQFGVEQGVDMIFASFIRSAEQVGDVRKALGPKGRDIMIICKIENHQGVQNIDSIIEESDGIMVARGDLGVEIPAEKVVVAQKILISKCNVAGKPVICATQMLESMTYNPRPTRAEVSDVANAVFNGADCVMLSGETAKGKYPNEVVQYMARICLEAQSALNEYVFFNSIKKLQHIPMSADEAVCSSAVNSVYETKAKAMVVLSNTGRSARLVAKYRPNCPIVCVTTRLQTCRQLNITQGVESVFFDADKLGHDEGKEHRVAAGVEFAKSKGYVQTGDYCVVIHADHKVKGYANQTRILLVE
#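 Purified LmPK (0.1 nM) converted ADP (0.1 mM) to ATP with PEP (0.5 mM) in imidazole buffer pH 7.2 with KCl and MgCl2, 1 h at room temperature. ATP was read by Kinase-Glo luminescence; data normalized to uninhibited and no-enzyme controls.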
# Sm TGR block – blocks Schistosoma mansoni thioredoxin glutathione reductase; Q962Y6; purified TGR, DTNB reduction, TNB absorbance 405 nm; Potency, µM (series often up to 114 µM), inactives show at the highest dose activity change, negative = inhibition, hits mostly inhibitors; 3% of 360,000 active; further: nearly all actives have a fitted effect of over 60% in size
#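 Kinetic colorimetric format: TGR-catalysed, NADPH-driven DTNB reduction monitored via TNB absorbance. Enzyme dispensed at 20 nM; compound exposure 15 min at room temperature before reaction start.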
# * marks the source's active call; other numbers are inactive results; ? = inconclusive; . = no result given; [ ] = another dose, or the depositor's remark. Unless noted, the call rests on the fitted dose curve; in most records, active means well fitted curve in the direction sought with a large enough effect; inconclusive means small, poorly fitted or top-dose-only effect, or another doubt; inactive means no such curve, though single readings can be large; an effect the other way counts as inactive or inconclusive. On the % scale 0 is the no-effect control and ±100 the full control effect; potency means the concentration at half of the fitted maximal effect.
SMILES,RE007 growth inh,Tb PYK inh,LmPK inhibitor,Sm TGR block
Cc1cc(Cl)ccc1NC(=O)CSc1nnc(Cc2cccs2)n1Cc1ccco1,16%,-4%,7%,20µM*
Cc1ccc(S(=O)(=O)CCC(=O)Nc2ccc3c(c2)OCO3)cc1,20%,2%,3%,-2%
Cc1cccc(/C(N)=N/OC(=O)c2cccs2)c1,?,?,13µM*,3%
CCOc1cc(OCC)cc(C(=O)N2CCC[C@H]2C(=O)N2CCC[C@H]2C(=O)NCc2ccccn2)c1,-10%,0%,.,.
COc1cccc(C=Nc2ccccc2C#N)c1O,-12%,-14%,14µM*,1%
CCc1c(C)[nH]c2ccc(OC)cc2c1=S,-12%,2µM*,?,-33%
COc1ccc(C(=O)N2CCN(Cc3cc(OC)c(O)c(OC)c3)CC2)cc1OC,-6%,5%,4%,8.9µM*
O=C(Nc1ccc(Cl)cc1)[C@@H]1[C@@H]2C(=O)N(c3ccc(Cl)cc3)C(=O)[C@@H]2[C@H]2C=CC=NN21,-10%,?,0%,50µM*
O=[N+]([O-])c1c(Nc2ccccn2)cc(Cl)c2nonc12,8.9µM*,-2%,-9%,0.89µM*
COC(=O)C1=C(C)N=c2s/c(=C/c3ccoc3)c(=O)n2C1c1ccccc1 (stereo not drawn),-6%,11%,4%,?
CCC(=O)Nc1cnc(NC(=O)c2cccc(F)c2)cc1C,-8%,-16%,20µM*,-15%
CCN(CC)S(=O)(=O)c1ccc(OCC(=O)NCc2ccco2)cc1,0%,-4%,1%,22µM*
CC(C)(C)c1ccc(C(=O)NNC(=S)NCc2ccco2)cc1,-4%,-14%,-1%,-2%
O=C(CCl)NNC(=O)c1c(O)c2ccccc2[nH]c1=O,-1%,5%,0%,14µM*
Cc1nnc(NCc2ccc(Cl)cc2)c2c1nnn2Cc1ccc(F)cc1,.,-5%,.,0%
N/C(=N\N=C\c1ccc2c(c1)OCO2)c1nonc1N,-19%,-17%,11µM*,28%
Cc1cc(-c2nc(C)c(-c3nnc(SCC(=O)Nc4cc(Cl)cc(Cl)c4)n3C)s2)no1,-14%,7%,-2%,-9%
O=C(O)c1cccc(Nc2cc(Cl)c3nonc3c2[N+](=O)[O-])c1,-11%,2%,3%,0.35µM*
COc1cccc(-c2nc(SCc3cccc(Br)c3)n3[nH]c(=O)cc3n2)c1,.,0%,.,-7%
CCc1ccc(S(=O)(=O)/N=C2\C=C(Nc3ccc(C(=O)O)cc3)C(=O)c3ccccc32)cc1,-13%,-12%,-7%,-9%
COc1ccc(-c2ccc(C(c3c(C)[nH][nH]c3=O)c3c(C)[nH][nH]c3=O)o2)c([N+](=O)[O-])c1,-9%,-7%,-7%,28µM*
Cc1ccc(Cl)cc1N1CCN(C(=O)c2cn(C)c3ccc(S(=O)(=O)N4CCCC4)cc3c2=O)CC1,.,-2%,.,2%
COc1ccc2c(c1)CC/C(=C\C=C\c1ccccc1OC)C2=O,-9%,-9%,0%,28µM*
N/C(=N\N=C\c1cccc([N+](=O)[O-])c1)c1nonc1N,-1%,1%,2%,0%
COc1ccc(Cc2nnc(SCC(=O)NCc3ccco3)o2)cc1,-3%,1%,5%,50µM*
SMILES,RE007 growth inh,Tb PYK inh,LmPK inhibitor,Sm TGR block
O=C(C=Cc1ccccc1F)c1ccccc1,?,-8%,.,.
CCOc1cc(N2CCOCC2)c(OCC)cc1NC(C)C(=O)N1CCN(CC)CC1 (stereo not drawn),-15%,5%,-7%,-33%
COc1ccc(-c2csc(C(O)c3ccc(F)c(F)c3)n2)cc1 (stereo not drawn),?,-3%,.,.
O=C(NC(=S)Nc1c(Cl)ccc2nsnc12)c1ccco1,-7%,-1%,-4%,25µM*
CCCCN(C)C(=O)C1CCN(c2ccc(S(=O)(=O)N3CCOCC3)cc2[N+](=O)[O-])CC1,5%,-8%,.,45µM*
COc1ccc(N2C(=O)[C@@H]3C(c4cccnc4)=NO[C@@H]3C2=O)cc1,-29%,-7%,10%,7.1µM*
CC(=O)c1cccc(NC(=S)NCc2ccco2)c1,31%,-3%,-3%,?
CC(NC(=O)c1ccccc1Cl)C(=O)N1CCN(Cc2ccc3c(c2)OCO3)CC1 (stereo not drawn),26%,2%,.,14µM*
N#CC1(c2ccccc2)CCCN1C(=O)c1ccc(Br)o1 (stereo not drawn),7%,-2%,5%,40µM*
O=C(NC(=S)Nc1ccc(Cl)c(C(=O)O)c1)c1ccco1,18%,-2%,-4%,45µM*
COc1cc(NS(=O)(=O)c2ccc(N)cc2)nc(C)n1,.,-3%,.,.
CCc1ccc(C2CC(c3ccco3)=NN2S(C)(=O)=O)cc1 (stereo not drawn),-23%,-12%,13µM*,-18%
CCOC(=O)Cc1ccc(-c2ccccc2)cc1,.,-6%,.,.
Cc1ccc(NC(=O)c2cc(C(C)(C)C)nn2Cc2ccccc2)cc1,5%,0%,8%,2%
Nn1cnnc1SCC(=O)N1CCc2ccccc2C1,1%,0%,.,7%
CCOc1ccc(CN(C(=O)/C=C/c2ccco2)C2CCS(=O)(=O)C2)cc1 (stereo not drawn),12%,-11%,8%,4.5µM*
CCOC1=C2[C@@H](CN(S(=O)(=O)c3ccc(C)cc3)[C@H]2c2ccccc2Cl)[C@H]2C(=O)N(C)C(=O)[C@H]2C1,-4%,1%,.,.
Cc1ccc(-c2csc3nc(C)n(-n4c(C)ccc4C)c(=O)c23)o1,1%,-31%,1%,6.3µM*
NC(=O)C1CCN(C(=O)C2CCN(C(=O)Nc3ccccc3)CC2)CC1,6%,-3%,.,-9%
COc1ccccc1CN(Cc1cc2cc(C)ccc2[nH]c1=O)Cc1nnnn1Cc1ccco1,-10%,1%,-1%,40µM*
Cc1ccc(S(=O)c2ccc([N+](=O)[O-])c3nonc23)cc1 (stereo not drawn),?,6.3µM*,.,.
O=[N+]([O-])c1cc(CS(=O)(=O)Oc2ccc(Cl)cc2)c(O)c([N+](=O)[O-])c1,-13%,2%,.,.
COC(=O)C1=C(C(=O)OC)C2OC1c1cc3ccccc3cc12,35µM*,28µM*,.,.
Cc1ccc(Cl)c(NC(=O)CCl)c1Cl,7%,0%,1%,32µM*
Nc1nc2[nH]cc(CCc3ccc(C(=O)NC(CCC(=O)O)C(=O)O)cc3)c2c(=O)[nH]1 (stereo not drawn),.,2%,.,.
Cc1ccc(C2=NN(C(=O)CCl)C(c3ccco3)C2)o1 (stereo not drawn),1%,5%,1%,7.1µM*
COc1ccc(NC(=O)c2c(-c3ccccc3)c(-c3ccccc3)nn(C)c2=O)c(OC)c1,.,1%,.,-3%
CCOc1ccc(CC(=O)C2=C(N3CCOCC3)CC(C)(C)CC2=O)cc1OCC,10%,-5%,2%,7.9µM*
Cc1ccc(C(C(=O)NCc2ccco2)N(Cc2ccco2)C(=O)CNC(=O)c2ccco2)cc1 (stereo not drawn),-4%,-17%,3%,45µM*
CCOC(=O)c1oc2ccc(S(=O)(=O)n3nc(-c4ccc(Br)cc4)cc3N)cc2c1C,.,2%,.,-1%
